Assay results from PubChem BioAssay (Tox21).
Records with an inconclusive call do not appear. A call without a number means that no potency is given here. Where a structure was tested more than once in an assay, its records may differ in their call. Calls of active or inactive are those of the source. Unless noted, calls come from the whole dose curve.

molecular target: Nuclear receptor subfamily 1 group I member 2 (Homo sapiens) (UniProt O75469); assay: Human pregnane X receptor (PXR) small molecule agonists, qHTS assay (AID 1346982; active = well fitted activation curve with a large enough effect in the repeat runs; note: nearly all actives have a fitted effect of over 35% in size); settings: PXR-Luc HepG2, CYP3A4 luciferase reporter, 24 h; series mostly up to 92.4 µM
Sequence (O75469 whole entry, looked up): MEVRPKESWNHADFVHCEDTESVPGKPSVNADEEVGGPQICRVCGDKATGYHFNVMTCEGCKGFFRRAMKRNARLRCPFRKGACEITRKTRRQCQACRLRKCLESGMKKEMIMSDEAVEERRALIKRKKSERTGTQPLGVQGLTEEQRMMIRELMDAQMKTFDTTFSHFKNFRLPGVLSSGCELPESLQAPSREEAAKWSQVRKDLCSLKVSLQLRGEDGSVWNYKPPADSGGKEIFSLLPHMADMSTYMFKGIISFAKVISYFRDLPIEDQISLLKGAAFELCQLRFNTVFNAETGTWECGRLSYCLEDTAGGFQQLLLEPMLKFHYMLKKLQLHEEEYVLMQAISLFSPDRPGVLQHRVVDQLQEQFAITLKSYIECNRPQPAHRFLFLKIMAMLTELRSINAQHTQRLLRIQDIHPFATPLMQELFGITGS
Outline: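 PXR-Luc HepG2 cells (CYP3A4 promoter-driven luciferase) were seeded in medium with 5% charcoal-stripped FBS, left 5 hr at 37 C, then exposed to compounds in DMSO for 24 hr. Luminescence was read after ONE-Glo addition.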
Potency is the fitted concentration of half-maximal effect.

SMILES	Potency
CCCCC/C=C\C/C=C\C/C=C\C/C=C\CCCC(=O)NCC(=O)O	inactive
CSC(=O)c1c(C(F)F)nc(C(F)(F)F)c(C(=O)SC)c1CC(C)C	4.83 µM (active)
Nc1nc(N)c(N)c(N)n1	inactive
Nc1ccc(Cl)cc1C(=O)c1ccccc1F	29.8 µM (active)
CCc1cccc(C)c1N(C(=O)CCl)[C@@H](C)COC	7.7 µM (active)
CC#C[C@]1(O)CC[C@H]2[C@@H]3C[C@H](C)C4=CC(=O)CC[C@]4(C)[C@H]3CC[C@@]21C	23.7 µM (active)
ClC1=C(Cl)[C@]2(Cl)[C@H]3[C@H]([C@@H]4C=C[C@H]3C4)[C@@]1(Cl)C2(Cl)Cl	34.3 µM (active) and inactive
COc1ccc2[nH]cc(CCN(C(C)C)C(C)C)c2c1	inactive
CCC(C)c1cccc(C(C)CC)c1O (stereo not drawn)	inactive
CCC(C)Nc1c([N+](=O)[O-])cc(C(C)(C)C)cc1[N+](=O)[O-] (stereo not drawn)	24.3 µM (active)
Cc1c([N+](=O)[O-])c(C)c([N+](=O)[O-])c(C(C)(C)C)c1[N+](=O)[O-]	48.6 µM (active)
Oc1cc(Cl)c(Cl)c(Cl)c1Cl	33.6 µM (active)
Oc1cc(Cl)cc(Cl)c1	69.3 µM (active)
COP(=O)(OC)O/C(=C\Cl)c1cc(Cl)c(Cl)cc1Cl	54.5 µM (active)
Brc1ccc(Oc2ccc(Br)cc2Br)c(Br)c1	30.7 µM (active)

molecular target: Acetylcholinesterase (Homo sapiens) (UniProt P22303); assay: Acetylcholinesterase (AChE) small molecule antagonists: colormetric cell-based qHTS assay (AID 1347395); settings: SH-SY5Y cells AChE activity, colorimetric (Ellman); series mostly up to 115 µM; note: nearly all actives have a fitted effect of over 30% in size
Sequence (P22303 whole entry, looked up): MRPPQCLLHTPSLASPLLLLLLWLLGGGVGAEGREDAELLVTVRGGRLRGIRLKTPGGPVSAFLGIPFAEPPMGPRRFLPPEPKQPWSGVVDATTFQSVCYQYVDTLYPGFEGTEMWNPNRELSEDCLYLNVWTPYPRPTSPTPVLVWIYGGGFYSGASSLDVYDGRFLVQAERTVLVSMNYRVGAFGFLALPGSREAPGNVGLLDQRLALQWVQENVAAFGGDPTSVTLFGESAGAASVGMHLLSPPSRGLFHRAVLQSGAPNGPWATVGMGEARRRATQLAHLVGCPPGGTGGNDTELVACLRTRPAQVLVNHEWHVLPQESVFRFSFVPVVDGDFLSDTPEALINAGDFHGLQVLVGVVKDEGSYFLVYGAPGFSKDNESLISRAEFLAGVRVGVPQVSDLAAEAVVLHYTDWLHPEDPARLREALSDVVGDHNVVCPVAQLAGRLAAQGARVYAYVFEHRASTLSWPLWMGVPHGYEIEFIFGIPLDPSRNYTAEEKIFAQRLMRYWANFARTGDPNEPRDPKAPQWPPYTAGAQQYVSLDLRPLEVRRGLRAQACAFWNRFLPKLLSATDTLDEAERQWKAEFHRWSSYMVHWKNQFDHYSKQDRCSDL
Outline: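 Cells (SH-SY5Y, 2,000 per well) are seeded and left overnight at 37 C. Compound is added for 30 min, then DTNB and acetylthiocholine for a further 90 min at 37 C before absorbance-based thiocholine detection.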

SMILES	Potency
C[C@@H]1CC2=CC(=O)CC[C@@H]2[C@H]2CC[C@@]3(C)[C@@H](CC[C@]3(C)O)[C@@H]21	inactive
CNC(=O)Oc1cc(C)cc(C(C)C)c1	0.633 µM (active)
C[C@]12CC[C@H]3[C@@H](CCC4=CC(=O)CC[C@@H]43)[C@@H]1CC[C@@H]2OC(=O)CCc1ccco1	inactive
CC(Cc1ccc2c(c1)OCO2)NO (stereo not drawn)	inactive
CCO/N=C(\CC)C1=C(O)CC(c2c(C)cc(C)cc2C)CC1=O (stereo not drawn)	inactive
COP(=S)(OC)Oc1ccc([N+](=O)[O-])c(C)c1	35.6 µM (active)
COP(=S)(OC)Oc1nc(Cl)c(Cl)cc1Cl	inactive
CC(=O)C(Cl)C(=O)N(C)C (stereo not drawn)	inactive
CC[C@]1(O)CC[C@H]2[C@@H]3CCC4=CCCC[C@@H]4[C@H]3CC[C@@]21C	inactive
c1ccc2c(c1)cc1ccc3cccc4ccc2c1c34	inactive
CCOP(=S)(OCC)SC(CCl)N1C(=O)c2ccccc2C1=O (stereo not drawn)	31.7 µM (active)
Fc1ccc(C(OCCN2CCN(CCCc3ccccc3)CC2)c2ccc(F)cc2)cc1	inactive
COC(=O)c1cc(Oc2ccc(Cl)cc2Cl)ccc1[N+](=O)[O-]	inactive
CC(C)=CC1C(C(=O)OC(C#N)c2cccc(Oc3ccccc3)c2)C1(C)C (stereo not drawn)	inactive
N#Cc1c2ccccc2cc2ccccc12	inactive
Clc1ccc(C(Cl)(Cl)Cl)cc1Cl	inactive
O=C(N[C@@H]1N=C(c2ccccc2F)c2cccc3c2N(CC3)C1=O)c1cc2ccccc2[nH]1	inactive

SMILES	Potency
CCN1CCC2(CC1)COc1cc3c(cc12)N(C(=O)c1ccc(-c2ccc(-c4nnc(C)o4)cc2C)cc1)CC3	29.3 µM (active)
CC1(C)C(C=C(Cl)Cl)C1C(=O)OC(C#N)c1ccc(F)c(Oc2ccccc2)c1 (stereo not drawn)	inactive
CCCCC/C=C\C/C=C\C/C=C\C/C=C\CCCC(=O)NCC(=O)O	inactive
CSC(=O)c1c(C(F)F)nc(C(F)(F)F)c(C(=O)SC)c1CC(C)C	inactive
Nc1nc(N)c(N)c(N)n1	inactive
Nc1ccc(Cl)cc1C(=O)c1ccccc1F	inactive
CCc1cccc(C)c1N(C(=O)CCl)[C@@H](C)COC	inactive
CC#C[C@]1(O)CC[C@H]2[C@@H]3C[C@H](C)C4=CC(=O)CC[C@]4(C)[C@H]3CC[C@@]21C	inactive
ClC1=C(Cl)[C@]2(Cl)[C@H]3[C@H]([C@@H]4C=C[C@H]3C4)[C@@]1(Cl)C2(Cl)Cl	inactive
CCOC(=O)CCN(SN(C)C(=O)Oc1cccc2c1OC(C)(C)C2)C(C)C	0.252 µM (active)
CCC(C)c1cccc(C(C)CC)c1O (stereo not drawn)	inactive
CCC(C)Nc1c([N+](=O)[O-])cc(C(C)(C)C)cc1[N+](=O)[O-] (stereo not drawn)	inactive
Cc1c([N+](=O)[O-])c(C)c([N+](=O)[O-])c(C(C)(C)C)c1[N+](=O)[O-]	inactive
Oc1cc(Cl)c(Cl)c(Cl)c1Cl	inactive
Oc1cc(Cl)cc(Cl)c1	inactive
Brc1ccc(Oc2ccc(Br)cc2Br)c(Br)c1	inactive
